Measurements taken from PubChem BioAssay AID602438 (Sanford-Burnham Center for Chemical Genomics, 2012).
Hit rate of the full screen: of about 360,000 compounds, about 3,100 (0.86%) were called active. The full list was thinned out, with actives kept by preference. A number with no mark means an inactive call.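 Rule for the calls: active = inhibition or corrected inhibition above about 18%, plus a signal ratio from 0.5 to 1.5 (limit read from the data, passing the limit was not always enough); inactive = the rest.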

target: Neuropilin-1 (Homo sapiens) (UniProt O14786); assay: NRP-1/CendR peptide interaction modulators – biochemical, fluorescence polarization, uHTS, primary screen (AID 602438); details: FAM-RPARPAR peptide binding to NRP-1, fluorescence polarization; at 25 µM; hits give high values
Sequence (O14786 whole entry, looked up): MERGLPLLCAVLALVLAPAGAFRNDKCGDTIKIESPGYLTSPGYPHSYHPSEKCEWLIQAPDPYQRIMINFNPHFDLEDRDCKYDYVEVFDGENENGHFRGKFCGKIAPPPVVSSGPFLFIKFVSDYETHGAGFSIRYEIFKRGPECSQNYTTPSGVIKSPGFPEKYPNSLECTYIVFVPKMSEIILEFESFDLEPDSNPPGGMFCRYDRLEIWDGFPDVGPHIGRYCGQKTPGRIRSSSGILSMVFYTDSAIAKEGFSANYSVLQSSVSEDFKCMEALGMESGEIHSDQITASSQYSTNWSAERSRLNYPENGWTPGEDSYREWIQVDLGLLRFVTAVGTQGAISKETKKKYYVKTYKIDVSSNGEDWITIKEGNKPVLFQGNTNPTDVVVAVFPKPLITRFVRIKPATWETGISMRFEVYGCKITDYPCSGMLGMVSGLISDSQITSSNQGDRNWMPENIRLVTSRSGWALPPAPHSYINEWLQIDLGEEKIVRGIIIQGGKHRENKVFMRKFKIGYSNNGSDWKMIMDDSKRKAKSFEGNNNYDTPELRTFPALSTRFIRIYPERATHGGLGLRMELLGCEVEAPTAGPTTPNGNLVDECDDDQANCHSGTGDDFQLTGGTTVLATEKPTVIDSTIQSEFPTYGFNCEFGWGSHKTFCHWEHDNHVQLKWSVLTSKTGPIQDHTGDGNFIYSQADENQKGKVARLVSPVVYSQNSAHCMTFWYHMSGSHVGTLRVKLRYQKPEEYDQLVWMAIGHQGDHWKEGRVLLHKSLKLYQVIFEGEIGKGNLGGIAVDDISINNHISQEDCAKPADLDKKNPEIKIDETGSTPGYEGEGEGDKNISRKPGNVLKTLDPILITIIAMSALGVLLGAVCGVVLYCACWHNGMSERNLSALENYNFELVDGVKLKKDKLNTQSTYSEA

SMILES | inhibition
C[C@H]1CN([C@@H](C)CO)C(=O)Cc2cc(NC(=O)Cc3ccccc3)ccc2O[C@H]1CN(C)S(=O)(=O)c1cccs1 | 0.6%
CCN=C1S/C(=C\c2cc(Br)ccc2OCC(=O)OCC)C(=O)N1CC | -10.1%
Cc1ccc(F)c(S(=O)(=O)NC(=O)C2(C)CCN2C(=O)CCc2cccs2)c1 (stereo not given) | 0.1%
Cn1nnnc1NCc1ccc(Cl)c(Cl)c1 | 12.8%
CCOC(=O)C1(Cc2ccccc2C(F)(F)F)CCN(C(=O)c2cc(C)n(C)n2)CC1 | -5.9%
CC(OC(=O)c1ccc([N+](=O)[O-])cc1)C(=O)NCC1CCCCC1 (stereo not given) | 23.5% (active)
O=C(NC12CC3CC(CC(C3)C1)C2)N1CCCC(CO)C1 (stereo not given) | -1.5%
Cc1cccc(C(=O)Nc2ccccc2C(=O)NCc2cccnc2)c1 | 3.7%
Cc1cccc(NC(=O)CN2CCCN(S(=O)(=O)c3ccc(Br)s3)CC2)c1 | 1.1%
O=C(c1ccc(F)cc1)n1c(=S)nc2ccccn21 | -0.8%
Clc1ccc(Cc2nnc(-c3cccs3)o2)cc1 | -15.6%
COc1cc(OC)cc(C(=O)NC(C(=O)N2CCC2)C(C)C)c1 (stereo not given) | -2.9%
CCN(CC)C(=O)N1CCN(C(=O)c2ccc(C)cn2)CC1 | 0.3%
CCOCc1nnc(NC(=O)CSc2ccc(C)cc2)s1 | -1%
Cc1ccc(F)c(S(=O)(=O)NC(=O)C2(C)CCN2C(=O)c2ccco2)c1 (stereo not given) | 24.2% (active)
CC1CC(C)(C)n2c(O)c(N=NC(N)=S)c3cccc1c32 (stereo not given) | 6.2%
CCOC(=O)N1CCN(C(=O)Cc2ccc(-n3c(=S)[nH]c4ccccc4c3=O)cc2)CC1 | 2.6%
Cc1nc(C(F)(F)F)ccc1C(=O)N1CCC1(C)C(=O)NS(=O)(=O)c1ccccc1Cl (stereo not given) | 13.8%
Cc1coc2c1c(C)cc1oc(=O)c(CC(=O)NCC(=O)N[C@H](C(=O)O)C(C)C)c(C)c12 | -3.3%
O=c1ccc(S(=O)(=O)N2CCCC2)cn1Cc1nc(-c2ccccc2)no1 | 3.3%
COC(=O)[C@@]1(Cc2ccc(F)cc2)[C@H]2c3cc(C(=O)N4CCCC4)n(C[C@H](O)CO)c3C[C@H]2CN1C(=O)c1ccccc1 | -11.6%
COC(=O)C(Cc1c[nH]c2ccccc12)NC(=O)CCNC(=O)c1ccco1 (stereo not given) | 22.2% (active)
Cc1cccc(C)c1NC(=O)COC(=O)c1ccccc1O | 6.8%

SMILES | inhibition
C=CCNC(=O)COc1coc(CN2CCN(Cc3ccccc3)CC2)cc1=O | 2%
CC1CCCN(C(=O)c2ccc3c(c2)C(=O)N(CCC2=CCCCC2)C3=O)C1 (stereo not given) | 9.2%
Cc1cc(Nc2ccc(C)c(C)c2)n2ncnc2n1 | 4.8%
Cc1ccc2cccc([N+](=O)[O-])c2n1 | -4.4%
CC(=O)NCC(=O)N(C)C(C(=O)Nc1ccc2c(c1)OCCO2)c1ccccc1 (stereo not given) | -6%
CCOC(=O)/C=C/c1ccc(C(F)(F)F)cc1S(=O)(=O)NC(C)(C)C | 26.8% (active)
COCCN(C(=O)COC(=O)Cc1cccc(OC)c1)c1c(N)n(Cc2ccccc2)c(=O)[nH]c1=O | 3.8%
O=C(OCc1ccc([N+](=O)[O-])cc1)c1ccccn1 | 28.2% (active)
COCCNC(=O)C1CCCN(Cc2ccccc2Cl)CC1 (stereo not given) | 2%
CC(=O)N1CCC(C(=O)OCc2ccc(Cl)cc2)(c2ccccc2)CC1 | -3%
CC(C)NC(=O)c1ccccc1S(=O)c1ccccc1C#N (stereo not given) | -10.3%
CCN(CC(=O)N1CCCC1)S(=O)(=O)c1ccc(F)cc1 | 9.2%
CCCn1nc2cc(C(=O)NCc3ccccc3)ccc2c1OCC | 27% (active)
CSCCC(NS(=O)(=O)c1ccc(C)cc1)C(=O)N(C)CC(=O)Nc1ccccc1Br (stereo not given) | 3.9%
CC1(C)C2CC[C@]3(C)C(CC=C4[C@@H]5C[C@@](C)(CO)CC[C@]5(C(=O)O)CC[C@]43C)[C@@]2(C)CC[C@@H]1O (stereo not given in full) | -11.3%
COc1ccc(S(=O)(=O)c2c[nH]c(=S)[nH]c2=O)cc1Cl | -6%
O=C1Nc2ccccc2-n2nnnc2C1N1CCN(c2cccc(C(F)(F)F)n2)CC1 (stereo not given) | 3.4%
CCOC(=O)C1CCN(C(=O)c2ccccc2N(C)S(=O)(=O)c2ccccc2)CC1 | 7.6%
O=C(CSCc1c(F)cccc1Cl)NCC1CCCO1 (stereo not given) | -9.5%
Cc1ccccc1-c1nnc(SCC(=O)NCc2ccc3c(c2)OCO3)n1C | 38.3% (active)
COc1ccc(-c2c(C)cc3oc(=O)cc(-c4ccccc4)c3c2C)cc1C=O | 34.1% (active)
COc1cccc(CNC(=O)[C@@H]2CCCN2C(=O)[C@@H]2CCCN2C(=O)c2ccccc2)c1 | -6.2%
